Hits are enriched below; roughly 8% of the tested compounds scored in any of these assays.
HT1080-NT tox: kills 2HG-producing HT-1080-NT fibrosarcoma cells. HT-1080-NT fibrosarcoma viability, CellTiter-Glo ATP luminescence, 48 h. Potency, µM (highest dose often 46.1 µM), for inactives: at the top dose activity, negative = less viability, actives largely listed as cytotoxic. hit rate 1.6% among 360,000. AID 686970;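 further: NT is the 2HG producing partner of a matched IDH1 knockdown line; 0% = DMSO-treated cells and -100% = media-only wells without cells; nearly all actives have a fitted effect of over 55% in size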
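Viability of the 2HG-overproducing fibrosarcoma line after 48 hours of compound exposure at 37 degrees C was determined by luminescence with CellTiter-Glo, and concentration-effect curves were then fitted and categorized.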
KB-V1 MDR tox: kills drug-selected multidrug resistant KB-V1 cells. AID 1347076. hit rate 3.4% among 400,000. Potency, µM (titrated, usually from 46.1 µM), usual class: cytotoxic. KB-V1 MDR cells viability, CellTiter-Glo, 72 h; further: on the % scale 0 is the no-effect control and ±100 the full control effect; nearly all actives have a fitted effect of over 60% in size
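KB-V1 cells (P-gp-expressing MDR subline of KB-3-1) in phenol-red-free DMEM with 10% FBS were exposed to library compounds over a concentration series for 72 h at 37 degrees C. Viability read by CellTiter-Glo luminescence; concentration-effect curves fitted after normalization.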
MCF10A rereplic: DNA re-replication induction in MCF 10a cells; MCF 10A DNA re-replication, Hoechst nuclear intensity, 48 h; Potency, µM (series often up to 46.1 µM), for inactives: at the highest dose activity, positive = re-replication, most hits filed as activators; hit rate 2.9% among 350,000; further: % of control where 0% means no effect; nearly all actives have a fitted effect of over 50% in size
HT1080 IDH1KD tx: kills HT-1080 cells with IDH1 knockdown. HT-1080 IDH1 knockdown viability, ATP luminescence, 48 h. Potency, µM (top dose mostly 46.1 µM), for the others: top-dose activity, negative = toxicity, usual class: cytotoxic. hit rate 2% among 360,000;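 further: 0% = DMSO wells and -100% = cell-free medium wells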
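HT-1080-IDH1KD cells (IDH1 knocked down), 750/well in RPMI with 5% FBS, treated with compound 48 h at 37 degrees C. Viability by CellTiter-Glo luminescence, normalised to DMSO and no-cell wells; concentration-response curves classed.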
SW480 rereplic: inducers of DNA re-replication in SW480 colon cancer cells. SW480 DNA re-replication, Hoechst DNA content imaging, 48 h. Potency, µM (series often up to 46.1 µM), for the others: at the top dose re-replication activation, most hits filed as activators. hit rate 1.8% among 340,000. AID 624297; further: % of control where 0% means no effect; nearly all actives have a fitted effect of over 55% in size
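Compounds, transferred as 23 nL by pin tool, were incubated with cells for 48 hr; DNA content per nucleus was then quantified by Hoechst staining and fluorescence plate imaging.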
KB-3-1 tox: KB-3-1 parental cell cytotoxicity; KB-3-1 viability, CellTiter-Glo ATP luminescence, 72 h; Potency, µM (titrated, usually from 46.1 µM), usual class: cytotoxic; hit rate 1.4% among 400,000; AID 1347075; further: on the % scale 0 is the no-effect control and ±100 the full control effect; nearly all actives have a fitted effect of over 60% in size
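Viability of parental KB-3-1 cells, measured by CellTiter-Glo luminescence, followed a 72 h incubation at 37 °C with pinned compounds in phenol-red-free DMEM containing 10% FBS.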
Starred values were filed as active, the others as inactive; i = inactive; ? = inconclusive; . = not tested or not shown; ! = not confirmed by another sample; [ ] = remark or other dose. The call rests on the fitted dose curve; in most records, active means well fitted curve in the direction sought with a large enough effect; inconclusive means small, poorly fitted or top-dose-only effect, or another doubt; inactive means no such curve, though single readings can be large; an effect the other way counts as inactive or inconclusive. Potency means the concentration at half of the fitted maximal effect.

SMILES | HT1080-NT tox | KB-V1 MDR tox | MCF10A rereplic | HT1080 IDH1KD tx | SW480 rereplic | KB-3-1 tox
CCCCCCC[N+](CC)(CC)CCCCc1ccc(Cl)cc1 | 6.5µM* | i | ? | 6.5µM* | 18% | ?
Oc1[nH]c2ccc(Br)cc2c1N=NC(=S)Nc1ccc(F)cc1 | ? | ? | 1% | ? | ? | ?
Cc1cccc(C)c1NC(=O)Cn1cc(S(=O)(=O)Cc2ccc(F)cc2)c2ccccc21 | . | i | . | . | . | i
N#Cc1c(-c2ccco2)cc(C2CC2)nc1SCC(=O)c1ccccc1 | 0% | ? | ? | ? | -2% | i
NC(=S)NN=C1Cc2cccc3cccc1c23 | 3% | 1.3µM* | -3% | 15% | -4% | 1.3µM*
CCOc1nc(NCCC2=CCCCC2)nc(N2CCOCC2)n1 | 1% | i | 21µM* | -3% | 23µM* | i
COc1ccc(CN(C)C(=O)c2cccc(S(=O)(=O)N3CCc4ccccc43)c2)c(OC)c1 | -9%[9.24 µM] | ? | 8% | -12% | ? | 18µM*
N#Cc1c(-c2ccccc2)c(C#N)c2nc3ccccc3n2c1N | -4% | i | 10% | -2% | 25% | i
COc1ccc(S(=O)(=O)Oc2cccc(/C=N/N=C3/NC(=O)C(CC(=O)O)S3)c2)cc1 (centres undefined) | -3% | i | -17% | 7% | 6.5µM* | i
CC(Sc1nc(=O)cc(N)n1CCc1ccccc1)C(=O)Nc1ccc(Cl)cc1 (centres undefined) | . | i | . | . | . | i
COc1ccc(-c2ccnc3nc(N4CCOCC4)nn23)cc1 | -4% | ? | -1% | -1% | -6% | i
O=C(Nc1nc2nccc(-c3ccccc3)n2n1)C(Cl)(Cl)Cl | 15% | i | 0% | 18% | -3% | i
NC(=S)N/N=C/c1ccc(/C=N/NC(N)=S)cc1 | -12% | i | ? | 1% | 18µM* | i
COc1ccccc1NS(=O)(=O)c1ccc2oc(SCc3ccc(C#N)cc3)nc2c1 | 0% | 9.2µM* | 3% | -10% | 20% | i
CCOC(=O)N1CCN(S(=O)(=O)c2ccc(C(=O)N(CCCN(C)C)c3nc4ccc(CC)cc4s3)cc2)CC1 | ? | i | 10% | 16µM* | ? | i
CCOc1ccc(C(=O)Nc2cc(C)ccn2)cc1 | ? | 13µM* | ? | 12µM* | -107% | ?
Nc1c(C(=O)c2ccccc2)sc2snc(SCC(=O)c3ccccc3)c12 | -16% | i | 16µM* | -24% | 29% | ?
CN(CC(=O)Nc1ccc(Cl)c(C(F)(F)F)c1)C(=O)Cc1n[nH]c(=O)c2ccccc12 | -2% | i | 14% | -18% | 4% | ?
CC(C)C(c1nnnn1C1CCCC1)N1c2ccccc2CC1C (centres undefined) | -26% | 15µM* | ? | -27% | ? | i
Cc1onc(-c2ccccc2)c1C(=O)Nc1nc(-c2ccc(F)c(F)c2)cs1 | -26% | i | ? | ? | ? | i
COc1ccc(Nc2nc(N)c([N+](=O)[O-])c(NCCO)n2)cc1 | 5% | i | 12% | -14% | -2% | ?
Cc1ccc(C)c(NC(=S)NC(NC(=O)OCc2ccccc2)C(Cl)(Cl)Cl)c1 (centres undefined) | -6% | 15µM* | ? | -13% | ? | i
COc1ccc(NC2=C(c3ccc(OC)cc3)C(=O)c3ccccc32)cc1 | -11% | 5.2µM* | -5% | 6% | -13% | i
Cc1cc2n(n1)C(c1ccc(N(C)C)cc1)Nc1ccccc1-2 (centres undefined) | 1% | ? | 21µM* | 0% | 21µM* | ?
COc1ccc(C(=O)/C(C#N)=N/Nc2ccc([N+](=O)[O-])cc2)cc1 | ? | 8.2µM* | ? | 5.8µM* | ? | 2.3µM*
SMILES | HT1080-NT tox | KB-V1 MDR tox | MCF10A rereplic | HT1080 IDH1KD tx | SW480 rereplic | KB-3-1 tox
CN1CCN(CC/C=C2/c3ccccc3Sc3ccc(S(=O)(=O)N(C)C)cc32)CC1 | 26µM* | ? | ? | ? | ? | i
CCCCCCCCNC(C)C(O)c1ccc(SC(C)C)cc1 (centres undefined) | 23µM* | 16µM* | 24µM*! | ? | ? | i
COc1cccc(NC(=S)NC(=O)/C=C/c2ccc(F)cc2)c1 | 6% | i | -3% | 5% | ? | i
CCCCNc1c2c3c(cccc3n(C)c1=O)C(=O)c1ccccc1-2 | ? | ? | ? | ? | 5.8µM* | ?
Cc1cccc(C)c1NC(=O)Cn1cnc2c(=O)n(C)c(=O)n(C)c21 | -1% | i | -1% | 2% | -16% | i
Cc1nn(C(C)C(=O)NC2CCCCC2)c(=O)c2c1sc1ccccc12 (centres undefined) | . | i | . | . | . | i
COc1ccc(C(=O)NC(=S)NNC(=O)c2ccc(NC(=O)C(C)C)cc2)cc1 | -10% | 2.6µM* | ? | -15% | 14% | ?
CN(C)c1ccc(NC(=O)CN2CCN(CC(=O)Nc3ccc(Br)cc3)CC2)cc1 | . | i | . | . | . | i
C#CCNC(=O)C[C@@H]1C[C@@]2(C(=O)OC)CC(C)(C)CC=C2N(Cc2cccc3ccccc23)C1=O | ? | 23µM* | . | ? | . | ?
Brc1ccc(C=C2C=c3ccccc3=C2)cc1 | . | i | . | . | . | i
CC1CCCCN1S(=O)(=O)c1ccc(C(=O)N(CCCN(C)C)c2nc3ccc(Br)cc3s2)cc1 (centres undefined) | 18µM* | 23µM* | ? | ? | ? | ?
Cc1cc(Br)cn2c(Cc3cccc(F)c3)c(-c3ccc(F)cc3)nc12 | ? | i | . | -16% | . | 16µM*
Cc1cc[n+](C)c2ccccc12 | . | i | . | . | . | i
CCOC(=O)C(Cc1ccc(O)cc1)Nc1nc2ccccc2o1 (centres undefined) | 7% | 21µM* | 3% | -2% | -4% | i
O=C(C[N+]12CCCc3cccc(c31)CCC2)c1ccc2ccccc2c1 | . | i | . | . | . | ?
C=CCn1c(N)c(C(=O)Nc2cccc(C)c2)c2nc3ccccc3nc21 | -9% | 21µM* | ? | ? | ? | i
Cc1ccc(OCC(=O)N2CCN(c3nnc(-c4ccc(C)cc4)c4ccccc34)CC2)cc1 | 14µM* | 2.6µM* | ? | ? | ? | 16µM*
Cc1cccc(C(=O)OC(C)C(=O)N2CCc3ccccc3C2)c1C (centres undefined) | 0% | 18µM* | -1% | 0% | 2% | i

Screening data (PubChem)
